Results reported in paper PMC7826789 (International Journal of Molecular Sciences, 2021).

Legend:
Settings in all cases: Compound Concentration (nM):1000
PDGFRB = test system: PDGFRB
PDPK1 = test system: PDPK1
PFCDPK1(P.falciparum) = test system: T1, PFCDPK1(P.falciparum)
T1 construct: gene CDPK1

PFPK5(P.falciparum) = test system: T2, PFPK5(P.falciparum)
T2 construct: gene MAL13P1.279

PFTAIRE2 = test system: T3, PFTAIRE2
T3 construct: gene CDK15

PFTK1 = test system: T4, PFTK1
T4 construct: gene CDK14

PHKG1 = test system: PHKG1
PHKG2 = test system: PHKG2
PIK3C2B = test system: PIK3C2B
PIK3C2G = test system: PIK3C2G
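Also: KINOMEscan scanMAX binding as percent activity remaining versus control; lower means stronger binding.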

Row | SMILES | Percent Control (PDGFRB) [%] | Percent Control (PDPK1) [%] | Percent Control (PFCDPK1(P.falciparum)) [%] | Percent Control (PFPK5(P.falciparum)) [%] | Percent Control (PFTAIRE2) [%] | Percent Control (PFTK1) [%] | Percent Control (PHKG1) [%] | Percent Control (PHKG2) [%] | Percent Control (PIK3C2B) [%] | Percent Control (PIK3C2G) [%]
1 | Cl.c1ccc(Cc2nc3ccc(Nc4ncnc5ccccc45)cc3[nH]2)cc1 [GR269666A] | 100 | 100 | 83 | 100 | 100 | 100 | 100 | 97 | 100 | 89
2 | COc1cc2ncn(-c3cc(O[C@H](C)c4ccccc4Cl)c(C(N)=O)s3)c2cc1OC [GSK237701A] | 12 | 90 | 75 | 57 | 60 | 100 | 100 | 79 | 12 | 78
3 | C[C@@H](Oc1cc(-n2cnc3ccc(OC4CCN(C)CC4)cc32)sc1C(N)=O)c1ccccc1Cl [GSK579289A] | 12 | 100 | 74 | 76 | 74 | 95 | 86 | 81 | 32 | 78
4 | COc1ccc2[nH]c3c4[nH]c5ccc(OC)cc5c4c4c(c3c2c1)C(=O)NC4=O [GW296115X] | 0.1 | 25 | 29 | 82 | 91 | 85 | 12 | 52 | 94 | 76
5 | NS(=O)(=O)c1ccc(Nc2ncc(-c3ccccc3)o2)cc1 [GW572399X] | 3.4 | 100 | 27 | 100 | 98 | 100 | 100 | 100 | 100 | 100
6 | COC(=O)Nc1nc2ccc(Oc3ccc(NC(=O)Nc4cc(C(F)(F)F)ccc4F)cc3)cc2s1.Cl [GW693917A] | 0.1 | 95 | 77 | 77 | 27 | 56 | 100 | 90 | 100 | 87
7 | CN(C)c1cc2c(Nc3ccc4c(cnn4Cc4ccccc4)c3)ncnc2cn1 [GW282974X] | 98 | 100 | 32 | 94 | 79 | 100 | 91 | 83 | 35 | 89
8 | COc1cc(C)c(N(C)C(=O)CN(C)C)cc1Nc1nc(Nc2cccc(F)c2C(N)=O)c2cc[nH]c2n1 [GSK2219385] | 100 | 97 | 100 | 76 | 79 | 100 | 100 | 83 | 100 | 92
9 | COc1cc(N2CCN(C(C)C)CC2)ccc1Nc1nc(Nc2ccc(F)cc2C(=O)NC[C@@H](O)CO)c2cc[nH]c2n1 [GSK1392956A] | 100 | 91 | 94 | 74 | 100 | 100 | 29 | 39 | 100 | 96
10 | Cl.O=C(Nc1ccc(Oc2ccc3[nH]c(NC(=O)c4ccccc4)nc3c2)cc1)Nc1cc(C(F)(F)F)ccc1F [GW709042A] | 1.2 | 100 | 100 | 100 | 100 | 97 | 100 | 100 | 100 | 97
11 | NS(=O)(=O)c1ccc(N/N=C2\C(=O)Nc3ccc(C(=O)NCc4ccncc4)cc32)cc1 [GW300657X] | 74 | 65 | 85 | 57 | 49 | 73 | 100 | 70 | 100 | 86
12 | Cl.O=S1CCN(Cc2ccc(-c3ccc4ncnc(Nc5ccc(OCc6ccccc6)c(F)c5)c4c3)o2)CC1 [GW576924A] | 100 | 100 | 83 | 100 | 100 | 100 | 100 | 100 | 100 | 78
13 | CC1=C(C(=O)Nc2ccc3[nH]ncc3c2)C(c2ccc3ccccc3c2)CC(=O)N1 (stereo not shown) [GSK270822A] | 74 | 100 | 66 | 70 | 60 | 64 | 100 | 100 | 92 | 79
14 | COc1cccc(-n2ncc3c(N/N=C/c4ccncc4)ncnc32)c1 [GW784752X] | 60 | 92 | 33 | 100 | 74 | 95 | 37 | 93 | 100 | 98
15 | NS(=O)(=O)c1ccc(N/N=C2\C(=O)Nc3ccc(Cl)cc32)cc1 [GW280670X] | 29 | 100 | 81 | 100 | 100 | 100 | 100 | 100 | 100 | 88
16 | CCS(=O)(=O)c1ccc(OC)c(Nc2ncc(-c3cccc(OC)c3)o2)c1 [GW580509X] | 9.7 | 100 | 7.8 | 100 | 100 | 100 | 100 | 100 | 100 | 97
17 | Cc1cc(O)cc(C)c1/C=C/c1cncc(C(N)=O)c1 [GW435821X] | 0.5 | 96 | 75 | 100 | 100 | 100 | 100 | 100 | 97 | 85
18 | CCn1c(-c2nonc2N)nc2c(C#CC(C)(C)O)nc(OCCNC)cc21.Cl [GSK949675] | 100 | 79 | 100 | 100 | 100 | 100 | 100 | 100 | 82 | 100
19 | CN(C)CCNC(=O)Nc1ccc(N(C)c2ccnc(Nc3ccc(CS(C)(=O)=O)cc3)n2)cc1.Cl [GW830900A] | 0 | 83 | 83 | 100 | 90 | 100 | 92 | 100 | 100 | 95
20 | CCc1ccc(Oc2nccc(-c3c(-c4ccc(F)cc4)ncn3C3CCNCC3)n2)cc1 [SB-242719] | 81 | 86 | 66 | 87 | 93 | 86 | 90 | 72 | 100 | 93

Row | SMILES | Percent Control (PDGFRB) [%] | Percent Control (PDPK1) [%] | Percent Control (PFCDPK1(P.falciparum)) [%] | Percent Control (PFPK5(P.falciparum)) [%] | Percent Control (PFTAIRE2) [%] | Percent Control (PFTK1) [%] | Percent Control (PHKG1) [%] | Percent Control (PHKG2) [%] | Percent Control (PIK3C2B) [%] | Percent Control (PIK3C2G) [%]
21 | CC(C)COC(=O)c1ccc2c(c1)/C(=C/Nc1ccc(S(N)(=O)=O)cc1)C(=O)N2 [GW416981X] | 57 | 55 | 71 | 100 | 75 | 89 | 100 | 54 | 100 | 97
22 | CC1=C(C(=O)Nc2ccc3[nH]ncc3c2)C(c2ccc(Cl)c(Cl)c2)CC(=O)N1 (stereo not shown) [GSK299115A] | 99 | 100 | 87 | 71 | 66 | 49 | 100 | 84 | 84 | 77
23 | Cl.O=C(Nc1ccc(Oc2ccc3[nH]c(NC(=O)c4ccco4)nc3c2)cc1)Nc1cc(C(F)(F)F)ccc1F [GW683134A] | 0.3 | 67 | 84 | 100 | 87 | 100 | 100 | 95 | 100 | 83
24 | O=C1Nc2ccc(C(=O)c3ccco3)cc2C1=Cc1cc(Cl)c(O)c(Cl)c1 [GW406108X] | 88 | 97 | 9.5 | 93 | 100 | 89 | 100 | 70 | 12 | 39
25 | CCS(=O)(=O)c1ccc(OC)c(Nc2ncc(-c3cccc(F)c3)o2)c1 [GW621970X] | 5.4 | 100 | 4.1 | 100 | 100 | 95 | 100 | 100 | 100 | 100
26 | CN1CCN(C(=O)c2ccc(NC(=O)Nc3ccc(N(C)c4ccnc(Nc5ccc(CS(C)(=O)=O)cc5)n4)cc3)cc2)CC1.Cl [GW830263A] | 0 | 68 | 71 | 95 | 100 | 81 | 100 | 100 | 100 | 100
27 | Cl.O=C(O[C@H]1CN[C@H](C#Cc2cc3ncnc(Nc4ccc5c(cnn5Cc5ccccc5)c4)c3s2)C1)N1CCOCC1 [GSK200398A] | 100 | 89 | 88 | 100 | 91 | 100 | 96 | 98 | 88 | 84
28 | O=C(Nc1n[nH]c2nc(-c3ccc(O)cc3)c(Br)cc12)C1CC1 [SB-725317] | 3.4 | 100 | 32 | 100 | 92 | 84 | 100 | 100 | 100 | 100
29 | COc1ccccc1-c1cc(/C=C2\C(=O)Nc3ncc(Br)cc32)cc(Br)c1O [GW442130X] | 72 | 89 | 100 | 100 | 100 | 100 | 100 | 100 | 59 | 87
30 | COc1cc(/C=N/Nc2ncnc3[nH]ncc23)ccc1O [GW578748X] | 38 | 83 | 18 | 100 | 96 | 100 | 100 | 88 | 72 | 51
31 | COc1cccc(-c2c[nH]c3c(N/N=C/c4ccncc4)ncnc23)c1 [GW814408X] | 5.5 | 78 | 5.2 | 97 | 78 | 95 | 100 | 100 | 100 | 92
32 | COc1cc(C=NNc2ncnc3c2cnn3-c2ccccc2)ccc1O [GW513184X] | 40 | 100 | 100 | 100 | 100 | 91 | 100 | 100 | 71 | 100
33 | NS(=O)(=O)c1ccc(N/N=C2\C(=O)Nc3ccc(C(=O)NCCc4c[nH]cn4)cc32)cc1 [GW300660X] | 100 | 97 | 69 | 78 | 100 | 100 | 100 | 71 | 100 | 86
34 | COc1ccc2c(-c3ccnc(Nc4cccc(OC(F)(F)F)c4)n3)cnn2n1 [GW810372X] | 100 | 100 | 81 | 100 | 100 | 100 | 100 | 100 | 100 | 74
35 | COc1ccc2cc(-c3c(-c4ccncc4)nc(-c4ccc(S(C)(=O)=O)cc4C)n3C)ccc2c1 [SB-633825] | 70 | 100 | 61 | 77 | 45 | 80 | 100 | 84 | 76 | 81
36 | COc1ccc(COc2ccc(Cc3cnc(N)nc3N)cc2OC)cc1 [GW632580X] | 92 | 100 | 70 | 71 | 80 | 74 | 100 | 96 | 86 | 100
37 | Nc1ncnc2occ(-c3ccc(NC(=O)Nc4cc(C(F)(F)F)ccc4F)cc3)c12 [GW770249X] | 0 | 57 | 83 | 100 | 46 | 18 | 100 | 100 | 100 | 88
38 | NS(=O)(=O)c1ccc(N/N=C2\C(=O)Nc3ccc(-c4cnco4)cc32)cc1 [GW276655] | 57 | 82 | 93 | 95 | 60 | 94 | 100 | 81 | 86 | 96
39 | COc1cc2ncnc(Nc3ccc4c(cnn4Cc4ccccc4)c3)c2cc1OC.Cl [GW282449A] | 100 | 100 | 57 | 100 | 100 | 100 | 100 | 100 | 100 | 97
40 | C/C(Nc1ccc(S(N)(=O)=O)cc1)=C1/C(=O)Nc2ccccc21 [GW335962X] | 59 | 100 | 77 | 91 | 95 | 72 | 94 | 53 | 100 | 90
